Hit rate of the full screen: of about 310,000 compounds, about 14,000 (4.5%) showed an effect of 50% or more. Effects have a minus sign here. Only a selection was taken, and strong results are over-represented in it overall.
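Also: peak tail current of the secondary pulse compared with the same well before compound.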

The target of this assay is human ether-à-go-go-related gene (hERG) potassium channel (human, UniProt Q12809). Kind of assay: primary screen, population patch clamp on CHO cells stably expressing hERG; higher = less effect of the substance.
Chain of human ether-à-go-go-related gene (hERG) potassium channel (Q12809 whole entry, looked up): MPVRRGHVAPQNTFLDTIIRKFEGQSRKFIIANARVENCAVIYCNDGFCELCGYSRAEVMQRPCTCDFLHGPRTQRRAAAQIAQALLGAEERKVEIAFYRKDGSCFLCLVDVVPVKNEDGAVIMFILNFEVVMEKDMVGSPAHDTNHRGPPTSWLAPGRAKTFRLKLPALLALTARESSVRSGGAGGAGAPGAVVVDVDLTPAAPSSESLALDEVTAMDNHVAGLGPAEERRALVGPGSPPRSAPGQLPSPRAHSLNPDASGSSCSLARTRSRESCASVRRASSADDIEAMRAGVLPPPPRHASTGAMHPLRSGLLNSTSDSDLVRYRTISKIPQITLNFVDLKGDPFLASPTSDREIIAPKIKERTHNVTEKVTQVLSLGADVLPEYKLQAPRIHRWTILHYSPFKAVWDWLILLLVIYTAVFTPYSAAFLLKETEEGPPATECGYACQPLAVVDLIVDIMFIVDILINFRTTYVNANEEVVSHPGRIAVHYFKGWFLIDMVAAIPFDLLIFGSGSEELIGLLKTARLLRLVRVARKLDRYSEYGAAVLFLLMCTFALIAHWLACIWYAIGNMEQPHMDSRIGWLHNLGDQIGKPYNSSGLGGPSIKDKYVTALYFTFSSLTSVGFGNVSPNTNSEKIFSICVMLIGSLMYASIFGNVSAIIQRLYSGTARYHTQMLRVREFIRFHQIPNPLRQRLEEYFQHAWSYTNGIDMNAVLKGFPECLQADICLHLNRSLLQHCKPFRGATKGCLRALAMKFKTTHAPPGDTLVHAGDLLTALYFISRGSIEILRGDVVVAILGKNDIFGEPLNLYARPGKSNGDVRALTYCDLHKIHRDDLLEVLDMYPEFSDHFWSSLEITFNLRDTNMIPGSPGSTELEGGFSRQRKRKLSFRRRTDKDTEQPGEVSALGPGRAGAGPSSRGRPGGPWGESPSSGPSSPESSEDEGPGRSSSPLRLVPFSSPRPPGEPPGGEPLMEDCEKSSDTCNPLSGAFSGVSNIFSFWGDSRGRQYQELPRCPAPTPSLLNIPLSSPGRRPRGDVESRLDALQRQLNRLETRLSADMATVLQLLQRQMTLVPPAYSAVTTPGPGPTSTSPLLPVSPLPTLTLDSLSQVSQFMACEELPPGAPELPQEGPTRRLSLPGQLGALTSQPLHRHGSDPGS
For the compound `COc1ccc(C)cc1NC(=O)c1cccc(-c2ccc(OC(C)=O)cc2)c1`, the “hERG current change (%, negative = inhibition) at 10uM” value came to 28.5%. Then `CN(C)C(/C=C/Nc1ccc(F)cc1)=C(C#N)C#N`, with -8.47%.

For the compound `CCS(=O)(=O)Nc1ccc(-c2cc(-c3ccccc3)c3cc(C)ccc3n2)cc1`, the “hERG current change (%, negative = inhibition) at 10uM” value is recorded as 0.812%. For the compound `Cc1ccccc1OCC(O)CN.Cl.O` (stereo not shown), the “hERG current change (%, negative = inhibition) at 10uM” value was -1.72%. `COc1ccc(NC(=O)c2ccccc2NC(=O)CN2CCCCCC2)cc1`: the “hERG current change (%, negative = inhibition) at 10uM” value is 8.82%. For `Oc1c(N=NC(=S)Nc2ccccc2F)c2ccccc2n1Cc1ccc(F)cc1`, the “hERG current change (%, negative = inhibition) at 10uM” value was 18.7%. Take `COc1cccc(OCC(O)CN2CCN(CCN3C(=O)c4cccc5cccc(c45)C3=O)CC2)c1.Cl` (stereo not shown): the “hERG current change (%, negative = inhibition) at 10uM” value is reported as -59.2%.

For `CCN(CC)S(=O)(=O)c1cccc(NC(=O)c2ccc(Br)cc2)c1`, the “hERG current change (%, negative = inhibition) at 10uM” value is 4.07%. In the case of `Cc1ccc(C(=O)c2ccc(N3CCN(C)CC3)c([N+](=O)[O-])c2)cc1`, the “hERG current change (%, negative = inhibition) at 10uM” value was -68.8%. As for `Cc1ccsc1/C=N\NC(=O)c1cc(C(C)(C)C)[nH]n1`, the “hERG current change (%, negative = inhibition) at 10uM” value is on record as -9.77%. As to `Cn1cnnc1SCC(=O)NC1CCCN(Cc2ccc(Cl)cc2)C1` (stereo not shown), the “hERG current change (%, negative = inhibition) at 10uM” value is recorded as -0.412%. To `Cc1ccc(C(=O)N/C(=C\c2ccc3c(c2)OCO3)C(=O)Nc2ccc(C(=O)O)cc2)cc1` belongs 17.9%; to `CN(C)CCCN(C(=O)c1ccc(S(=O)(=O)N(C)C)cc1)c1nc2ccc(F)cc2s1.Cl`, -32.9%; to `O=C(NCc1nc2ccccc2[nH]1)C1=C[C@H](c2ccccc2)C[C@H](OCc2ccc(CO)cc2)O1`, -13.6%. Take `CC1CCN(CC(=O)c2cccc(C(F)(F)F)c2)CC1.O=C(O)C(=O)O`: the “hERG current change (%, negative = inhibition) at 10uM” value is listed as 7.63%.

On to `Cc1c(C(=O)NCc2ccccc2)cnn1-c1ccccc1`, for which the “hERG current change (%, negative = inhibition) at 10uM” value is -2.6%. Regarding `O=C1CN(C(=O)CCN2CCOCC2)C(c2ccccc2)c2cc(Br)ccc2N1` (stereo not shown), the “hERG current change (%, negative = inhibition) at 10uM” value was -60.5%. Consider `CC(=O)OCC1(C)CN(c2ccccc2)NC1=O` (stereo not shown), for which the “hERG current change (%, negative = inhibition) at 10uM” value worked out at 13.7%.

As to `O=C(Nc1ccc(Cl)cc1)C1CCCN(c2ncnc3c2nc2n3CCCCC2)C1` (stereo not shown), the “hERG current change (%, negative = inhibition) at 10uM” value is -50.1%.

In the case of `COc1ccc(C2=Nn3c(nnc3-c3ccncc3)SC2)cc1`, the “hERG current change (%, negative = inhibition) at 10uM” value is on record as -41.1%. Turning to `CON=C1CCN(c2ncc(C(F)(F)F)cc2Cl)CC1`, the “hERG current change (%, negative = inhibition) at 10uM” value was -5.78%. Then `CNC(=O)Nc1ccc(C2SCCS2)cc1`, with 7.02%.

The values are drawn from PMC4336329 (PLoS ONE, 2015).
